YB-1 expression = YB-1 expression inhibition; U2OS, qRT-PCR YB-1 vs CDIP delta delta Cp, 16 h; stronger effect = higher value; zero = DMSO, each unit about twofold; delta delta Cp (YB-1 minus CDIP) (test concentration not listed); 30,000 tested, 0.37% active; AID 434959;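 active means delta delta Cp rounded down to an integer at or above 3, about 3 SD of DMSO wells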;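 further: higher means less YB-1 transcript or more CDIP transcript relative to DMSO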
PD-1 reversal = reversal of PD-1 mediated T-cell inhibition | primary human CD4 T cells, PD-L1 beads, CellTiter-Glo 96 h | activation, % (test concentration not listed) | 29,000 tested, under 10 active | AID 2316; call rule not given here
Hedgehog inh = blocks Sonic Hedgehog signaling; Shh-LIGHT2 Gli-luciferase reporter, 30 h; inhibition, % (test concentration not listed); 22,000 tested, 2.1% active;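 active means mean inhibition across valid replicates above about 65%, limit read from the data; inconclusive means mean under the limit, yet half or more replicates past it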;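 further: pathway switched on by Shh-conditioned medium diluted 1 in 25 in low serum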
NOMO-1 viab = STK33 inhibitor candidate reducing NOMO-1 cell viability; 37,000 tested, 7.5% active; NOMO-1 AML viability, CellTiter-Glo luminescence, 72 h; inhibition, % (concentration not given with the values); in the data active means inhibition above about 80%; inconclusive means no clear call, values can overlap the other calls
MITF inh = MITF inhibition; TRPM1 promoter luciferase, luminescence, 24 h; inhibition, % (no concentration beside the values); 37,000 tested, 0.28% active; AID 2240; in the data active means inhibition above about 85%; inconclusive means no clear call, values can overlap the other calls; inactive means below about 68%;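 further: human melanocyte line stably carrying TRPM1 promoter luciferase reporter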
Numbers stand for hits; . = inactive; ? = inconclusive; / = not tested or not shown. A selection: hits, their analogues and other compounds. The true share with any hit is near 7.4%.

SMILES | YB-1 expression | PD-1 reversal | Hedgehog inh | NOMO-1 viab | MITF inh
C[C@@H]1CN([C@H](C)CO)C(=O)c2cc(N(C)C)ccc2O[C@H]1CN(C)Cc1ccc(Cl)c(Cl)c1 | . | . | . | 97 | .
O=S(=O)(Nc1nc2ccccc2nc1NCCc1ccccc1)c1ccc(Cl)cc1 | . | . | 78 | . | .
CSc1ccc(/C=N/n2nnnc2Nc2ccccc2)cc1 | . | . | . | 95 | .
CC(C)S(=O)(=O)c1csc(NC(=O)Nc2cc(C(F)(F)F)cc(C(F)(F)F)c2)c1Cl | . | . | 106 | 113 | .
c1ccc(-c2ccc3c4ccccc4cc-3o2)cc1 | . | . | . | 106 | .
FC(F)(F)C1CCN(c2ncccc2NC(=S)Nc2ccc(Cl)cc2)CC1 | . | . | . | . | .
O=C(CSc1ncnc2sc3c(c12)CCC3)Nc1ccc(Cl)cc1 | / | . | / | . | .
C[C@H](CO)N1C[C@H](C)[C@@H](CN(C)Cc2ccc(Cl)c(Cl)c2)Oc2c(NC(=O)Nc3ccc4c(c3)OCO4)cccc2C1=O | . | / | . | 82 | .
C[C@H]1CN([C@@H](C)CO)C(=O)c2cc(NS(=O)(=O)c3ccccc3)ccc2O[C@@H]1CN(C)Cc1ccc(-c2ccccc2)cc1 | . | . | . | 87 | .
COc1ccc(NC(=O)CSc2nc3ccc([N+](=O)[O-])cc3[nH]2)cc1 | / | / | / | . | .
Cc1ccc(S(=O)(=O)Nc2ccc3c(c2)CC(=O)N([C@@H](C)CO)C[C@H](C)[C@H](CN(C)CC2CCCCC2)O3)cc1 | . | . | / | 102 | .
COC(=O)c1cc(NC(=O)CN(c2cc(Cl)c(Cl)cc2Cl)S(C)(=O)=O)ccc1Cl | / | . | / | 133 | .
COc1ccc(OC)c(S(=O)(=O)ON2C(=O)c3ccccc3C2=O)c1 | / | . | / | 119 | .
C[C@H](CO)N1C[C@H](C)[C@@H](CN(C)Cc2ccc(Cl)c(Cl)c2)Oc2c(NC(=O)Nc3cccc4ccccc34)cccc2C1=O | . | . | . | 115 | .
O=c1[nH]c(=S)[nH]c(O)c1C=Nc1cccc(O)c1 | . | . | . | . | .
CS(=O)(=O)N(CC(=O)Nc1ccc(Oc2ccccc2)cc1)c1cc(Cl)c(Cl)cc1Cl | / | . | / | 118 | .
O=C1c2ccc(O)cc2C(=O)c2ccc(O)cc21 | . | . | . | . | .
CCOC(=O)c1c(NC(=O)C2CC(c3ccccc3Cl)=NO2)sc(C)c1C (configuration not stated) | / | / | / | . | .
COc1cccc(NC(=O)c2ccc(OC(=S)N3CCC(C)CC3)cc2)c1 | . | . | / | . | .
CCOC(=O)c1c(NC(=O)COc2cccc(Cl)c2)sc(C)c1C | / | . | / | . | .
C/C(=C\C=C\[C@@H](C)[C@H]1CC[C@@]2(C)[C@@H]3CCC4C(C)(C)[C@@H](O[C@@H]5O[C@H](CO)[C@@H](O[C@@H]6O[C@@H](C)[C@H](O)[C@@H](O)[C@H]6O)[C@H](O)[C@H]5O[C@@H]5O[C@H](CO[C@@H]6O[C@H](CO)[C@@H](O)[C@H](O)[C@H]6O)[C@@H](O)[C@H](O)[C@H]5O[C@@H]5O[C@@H](C)[C@H](O)[C@@H](O)[C@H]5O)CC[C@@]45C[C@@]35CC[C@]12C)C(=O)N[C@@H]1C(=O)O[C@H](C)[C@@H]1C (some centres not stated) | . | / | . | / | /
COc1cc2c(cc1-c1coc3c4c(ccc3c1=O)OC(C)(C)C=C4)OCO2 | . | . | . | 87 | .
C[C@H]1CN([C@@H](C)CO)C(=O)c2cccc(NC(=O)Nc3ccc4c(c3)OCO4)c2O[C@H]1CN(C)S(=O)(=O)c1ccc(F)cc1 | . | . | 101 | . | .
Cc1ccc(S(=O)(=O)Nc2ccc3c(c2)C(=O)N([C@@H](C)CO)C[C@@H](C)[C@@H](CN(C)Cc2ccc(Oc4ccccc4)cc2)O3)cc1 | . | / | / | 113 | .
C[C@H]1CN([C@@H](C)CO)C(=O)c2cccc(NC(=O)Nc3ccccc3)c2O[C@@H]1CN(C)CC1CCCCC1 | . | . | . | 90 | .
SMILES | YB-1 expression | PD-1 reversal | Hedgehog inh | NOMO-1 viab | MITF inh
COC(=O)COc1cccc(NC(=O)c2ccc(C)cc2)c1 | / | / | / | 116 | .
N#C/C(=C(\O)c1ccc(C(=O)c2ccccc2)cc1)c1nc2ccccc2s1 | . | . | 96.5 | . | .
Cc1ccc(S(=O)(=O)N(C)C[C@H]2Oc3ccc(NC(=O)Nc4ccc(C(F)(F)F)cc4)cc3CC(=O)N([C@@H](C)CO)C[C@H]2C)cc1 | . | . | . | 111 | .
COC(=O)[C@@H]1[C@H]2C[C@H]3c4[nH]c5ccccc5c4CCN3C[C@@H]2CC[C@@H]1O | . | . | . | . | .
O=C(COc1cccc(NC(=O)c2ccc(Cl)cc2)c1)c1ccccc1 | / | / | / | . | .
CS(=O)(=O)N(CC(=O)Nc1ccc(C(F)(F)F)cc1)c1cccc(C(F)(F)F)c1 | / | . | / | . | .
O=C(O)CCSc1nc2ccccc2s1 | / | / | / | . | ?
C[C@H]1CN([C@@H](C)CO)C(=O)c2cccc(NC(=O)Nc3ccc(F)cc3)c2O[C@@H]1CN(C)CC1CCCCC1 | . | . | . | ? | .
C[C@H]1CN([C@@H](C)CO)C(=O)c2cccc(NC(=O)Nc3ccc(C(F)(F)F)cc3)c2O[C@H]1CN(C)Cc1ccccc1 | . | / | . | . | .
COC(=O)C1=C(N)Oc2cc(C)n(Cc3ccccc3)c(=O)c2C1c1ccncc1 (configuration not stated) | . | . | . | . | .
C[C@@H]1CN([C@H](C)CO)C(=O)c2cc(NC(=O)Nc3ccccc3)ccc2O[C@@H]1CN(C)Cc1ccc(Oc2ccccc2)cc1 | . | . | / | . | .
COc1ccc(-c2[nH]nc(SC)c2C#N)cc1 | . | . | / | . | .
C[C@H](CO)N1C[C@H](C)[C@@H](CN(C)Cc2ccc(C(F)(F)F)cc2)Oc2c(NC(=O)Nc3ccccc3)cccc2C1=O | . | / | . | 93 | .
O=C(CC1(O)C(=O)N(C/C=C/c2ccccc2)c2ccccc21)c1ccccn1 (configuration not stated) | / | . | / | 123 | .
C[C@@H]1CN([C@H](C)CO)C(=O)c2cccc(NC(=O)Nc3ccccc3)c2O[C@@H]1CN(C)CC1CCCCC1 | . | . | . | . | .
